Test results published in the supplement of paper PMC8728848.
The sample as a whole holds a higher share of the strongest signals than the screen did.

Target: Neu5Ac(b2-6)GalNAc
Assay: glycan array binding signal (z-score within array); higher = stronger binding
Details: glycan notation: IUPAC condensed, linker removed
How it was run: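 The binding signal is a Z-score computed within each array and averaged over linkers. Arrays of the same protein sequence at different concentrations or buffers were also averaged together. Data originate from 3228 arrays in the Consortium for Functional Glycomics database, kept only where the protein sequence was available.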

B1: HHL-2 (Homo sapiens), P07307 (protein)
chain: MAKDFQDIQQLSSEENDHPFHQGEGPGTRRLNPRRGNPFLKGPPPAQPLAQRLCSMVCFSLLALSFNILLLVVICVTGSQSEGHRGAQLQAELRSLKEAFSNFSSSTLTEVQAISTHGGSVGDKITSLGAKLEKQQQDLKADHDALLFHLKHFPVDLRFVACQMELLHSNGSQRTCCPVNWVEHQGSCYWFSHSGKAWAEAEKYCQLENAHLVVINSWEEQKFIVQHTNPFNTWIGLTDSDGSWKWVDGTDYRHNYKNWAVTQPDNWHGHELGGSEDCVEVQPDGRWNDDFCLQVYRWVCEKRRNATGEVA
glycan array binding signal (z-score): -0.379
